GSTO1 inh: inhibitors of recombinant GSTO1, primary screen, counter-screen for RBBP9 inhibitor project, biochemical, fluorescence polarization; 1.1% of 300,000 active; inhibition, % at 5.96 µM; Glutathione S-transferase omega-1 (Homo sapiens), P78417; activity-based probe fluorescence polarization;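 active = inhibition above the campaign mean inhibition plus 3 SD, cut at about 35% in these data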
PME-1 inh: PME-1 inhibitors via competitive probe labeling, primary screen, biochemical, fluorescence polarization, FP-Rh probe, HTS; recombinant PME-1; Protein phosphatase methylesterase 1 (Homo sapiens), Q9Y570; inhibition, % at 5.9 µM; AID 2130, 2009; 0.53% of 320,000 active;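 active = inhibition above the campaign mean of all compounds plus 3 SD, cut at about 26% in these data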;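 note: competitive labeling of PME-1 active site by serine hydrolase directed probe; inhibitors block probe labeling so polarization falls and inhibition rises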
Target sequence (Q9Y570 whole entry, looked up): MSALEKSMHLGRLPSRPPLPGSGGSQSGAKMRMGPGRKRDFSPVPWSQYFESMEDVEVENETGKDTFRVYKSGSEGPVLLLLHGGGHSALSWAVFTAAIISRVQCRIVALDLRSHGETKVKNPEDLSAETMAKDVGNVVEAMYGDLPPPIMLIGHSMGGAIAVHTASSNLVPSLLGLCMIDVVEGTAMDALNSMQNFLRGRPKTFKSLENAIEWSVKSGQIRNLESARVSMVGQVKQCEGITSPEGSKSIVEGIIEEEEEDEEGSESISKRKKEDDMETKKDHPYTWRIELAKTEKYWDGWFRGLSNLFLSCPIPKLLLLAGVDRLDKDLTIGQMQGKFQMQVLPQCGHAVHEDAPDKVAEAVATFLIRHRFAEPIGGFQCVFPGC
LYPLA1 counter: LYPLA1 inhibitors, primary screen, counter-screen for PME1 inhibitor project, biochemical, fluorescence polarization, FP-Rh probe ABPP; inhibition, % at 5.9 µM; 0.16% of 320,000 active; AID 2174, 2009; recombinant LYPLA1;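 active = inhibition above the mean of all tested compounds plus 3 SD, set per campaign, cut at about 14% in these data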;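 note: inhibitors block serine hydrolase probe labeling of LYPLA1 so polarization falls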
PREPL inh: PREPL enzyme inhibitors, primary screen, biochemical, fluorescence polarization; 0.68% of 320,000 active; Prolyl endopeptidase-like (Homo sapiens), Q4J6C6; AID 2751, 2010; recombinant PREPL, fluorescence polarization activity-based probe; inhibition, % at 5.96 µM; in the data active = inhibition above about 43%
Fam108B counter: mouse Fam108B serine hydrolase inhibitors, primary screen, counter-screen for RBBP9 inhibitor project, biochemical, fluorescence polarization; recombinant Fam108B, FP-Rh probe fluorescence polarization; inhibition, % at 9.51 µM; 0.33% of 300,000 active; AID 1947, 2009;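 active = inhibition above the screen mean inhibition plus 3 SD, computed separately per campaign, cut at about 18% in these data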;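 note: inhibitors lower polarization as less probe binds the enzyme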
LYPLA2 inh: LYPLA2 inhibitors, primary screen, counter-screen for PME1 inhibitor project, biochemical, fluorescence polarization, FP-Rh probe ABPP. 0.38% of 320,000 active. recombinant LYPLA2. AID 2177, 2009. Acyl-protein thioesterase 2 (Homo sapiens), O95372. inhibition, % at 5.9 µM;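 active = inhibition above the screen-wide mean plus 3 SD, limit set per campaign, cut at about 26% in these data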
Each line names hits and unclear results; the compound was inactive in the other large screens. This is a sample that favours compounds with a hit; in the whole collection about 2% have one here.

COc1ccc(NC(=O)CSc2nc(N)c(C(=O)Nc3ccc(N(C)C)cc3)s2)cc1	none
CCc1cccc(NS(=O)(=O)c2csc(C(N)=O)c2)c1	none
COc1cc([C@@H]2Oc3cc(C4Oc5cc(O)cc(O)c5C(=O)[C@H]4O)ccc3O[C@H]2CO)ccc1O (some centres undefined)	LYPLA2 inh 50.1
Cc1ccc(SCc2[nH]nc3c2C(c2ccco2)C(C#N)=C(N)O3)cc1 (centres undefined)	GSTO1 inh 37
O=C(NCCCN1CCCC1=O)C1CCCO1 (centres undefined)	none
C[C@H]1COC2=C1C(=O)C(=O)c1c2ccc2c1CCCC2(C)C	GSTO1 inh 68, LYPLA2 inh 48
O=C1NCCCC2c3cc(O)c4ccccc4c3OC12N1CCCCC1 (centres undefined)	GSTO1 inh 80.6
CCOC(=O)C1CCCN(C(=O)CCCn2nnnc2CN2CCC(C)CC2)C1 (centres undefined)	none
CC(N=Cc1cc([N+](=O)[O-])ccc1O)c1ccccc1 (centres undefined)	none
CC(=O)Nc1c(S(=O)(=O)c2ccccc2)c2nc3ccccc3nc2n1Cc1ccccc1	none
COc1ccc(/C=N/NC(=S)Nc2ccccc2[N+](=O)[O-])cc1O	PME-1 inh 35
CCCN(CCC)CCNC(=O)C1CCN(Cc2nc(-c3ccc(Cl)cc3)oc2C)CC1	PREPL inh 45
O=S(=O)(Nc1nc(-c2sccc2Cl)cs1)c1cc(Cl)ccc1Cl	GSTO1 inh 40, Fam108B counter 29
Cc1c(CCOC(=O)c2ccc(Cl)cc2Cl)sc[n+]1CC(=O)c1ccccc1	none (no result: GSTO1 inh, PME-1 inh, LYPLA1 counter, Fam108B counter, LYPLA2 inh)
O=C(Cc1coc2cc3c(cc12)CCC3)NC1CCCCCCC1	none
CC(CC(=O)O)Nc1ccccc1O (centres undefined)	GSTO1 inh 48.3
CN(C(=O)COC(=O)c1ccc2ccccc2n1)c1ccccc1	none (no result: GSTO1 inh, PME-1 inh, LYPLA1 counter, Fam108B counter, LYPLA2 inh)
O=C(CN1CCN(c2ccc(O)cc2)CC1)Nc1cc(S(=O)(=O)N2CCCC2)ccc1Cl	PME-1 inh 37
C=CCc1cccc(/C=N/NC(=O)CNc2cccc3ccccc23)c1O	PME-1 inh 39
CCOC(=O)C1CCCN(C(=O)c2ccccc2NS(=O)(=O)c2ccc(F)cc2)C1 (centres undefined)	none (no result: GSTO1 inh, PME-1 inh, LYPLA1 counter, Fam108B counter, LYPLA2 inh)
O=C(Cc1ccccc1)N1CCN(c2ccc([N+](=O)[O-])cc2)CC1	none
CCc1nnc(NC(=O)CSc2nc3c(c(=O)n2CC)SC(C)C3)s1 (centres undefined)	GSTO1 inh 35.1
CN(C)c1ccc(N=Nc2ccc(S(=O)(=O)O)cc2)c2ccccc12	GSTO1 inh 37
O=C(Nc1ccccc1C(=O)NCCCn1ccnc1)c1ccccc1	none
O=C(O)/C=C\C(=O)Nc1ccc(N2CCN(c3ccc(Cl)c(Cl)c3)CC2)cc1	PREPL inh 44
CCOC(=O)CSc1nc2cc3c(cc2cc1C#N)OCCO3	PME-1 inh 34.2
Oc1ccc(CN2CCc3ccccc3C2)c2cccnc12	PREPL inh 45
O=C(N/N=C/c1sc(N2CCOCC2)nc1-c1ccccc1)c1ccccc1O	PME-1 inh 51
O=C1NC(=O)/C(=C\c2ccc(O)cc2O)S1	GSTO1 inh 63
CC(C)N(Cc1ccccc1)S(=O)(=O)c1cccs1	none
COc1ccc(S(=O)(=O)N2CCCN(CC(=O)Nc3ccc(OC)c(Cl)c3)CC2)cc1	GSTO1 inh 36
CN(C)c1ccc(C(=O)OCC#CCSc2nnc(-c3cccc4ccccc34)o2)cc1	none (no result: GSTO1 inh, PME-1 inh, LYPLA1 counter, Fam108B counter, LYPLA2 inh)
Cc1cc(C(=O)COC(=O)c2ccc(Cl)c(S(N)(=O)=O)c2)c(C)n1CC1CCCO1 (centres undefined)	none
COC(=O)CCCC1=CC2=CC(=O)C(C)(OC(=O)c3cccs3)C(=O)C2=CN1C1CCCC1 (centres undefined)	GSTO1 inh 36.8
COc1cccc(NC(=O)CN2C(=O)COc3ccc(S(=O)(=O)N4CCC(C)CC4)cc32)c1	none
O=C(C(Cl)Cl)N1CCN(Cc2ccccc2)CC1	GSTO1 inh 35

High-throughput results from PubChem.
